Assay in all cases: NCI-60 one-dose screen, 48 h (100 = growth as untreated, 0 = no growth, -100 = all killed)
Common to all, as to conditions: 10 µM unless noted

Assay [1] deals with DU-145 prostate.
Assay [2] deals with K-562 leukemia.
Assay [3] has as its system MALME-3M melanoma.
The test system of assay [4] is MDA-MB-231 breast.
Assay [5] concerns RXF 393 renal.
The test system of assay [6] is SF-268 CNS.
Assay [7] concerns SF-295 CNS.
Assay [8] has as its system SF-539 CNS.
In assay [9] the test system is UACC-257 melanoma.
Assay [10] deals with M14 melanoma.

This is part of a sample that, as a whole, favours compounds with a hit. Of some 83,000 tested, about 20% had one in any assay.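 Step 1: grow cells in 96-well plates. Step 2: add test compound at a single concentration. Step 3: incubate 48 h. Step 4: record percent growth.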 A number with no mark means an inactive call. The source made the active and inactive calls. Rule for the calls: active = growth percent below 10; inactive = the rest.

Take `O=C(/C=C/C=C/c1ccc2c(c1)OCO2)N/N=C\c1ccc(O)cc1O`: the growth is 44% in assay [1]; 11.6% in assay [2]; 40.3% in assay [3]; 34.4% in assay [4]; 57.9% in assay [5]; 24.4% in [6]. For the same compound, the growth was 13.8% in [7], 13.3% in assay [8], 28.5% in [9] and 30.3% in [10].
For the compound `OCc1ccc(N2CCc3cccc(F)c3C2)cc1Cl`, the growth in [1] is 100% [0.1 µM]; in [2], 38.5% [0.1 µM]; in assay [3] it was 104% [0.1 µM]; in assay [4], 107% [0.1 µM]; in [5] it was 103% [0.1 µM]; in assay [6] it was 105% [0.1 µM]. In addition, the growth in assay [7] is 52.7% [0.1 µM]; in assay [8] it was 110% [0.1 µM]; in assay [9] it was -14.3% [0.1 µM] (active); in [10], 111% [0.1 µM].
`COc1ccc(C2CC(c3ccc4ccccc4c3)=NN2/C=C2\SC(=S)N(NC(=O)Cc3ccccc3Nc3c(Cl)cccc3Cl)C2=O)cc1` (stereo not given): the growth in [1] is 12.2%; in [2] it was 10.6%; in [3], 52.9%; in [4], 41%; in assay [5], -8.96% (active); in [6] it was 34.6%. The growth in assay [7] was 14.1%; in assay [8], -16.9% (active); in [9], 56.2%; in [10] it was -25.1% (active).
As for `COc1ccc(C(=O)COc2ccc(/C=C3\COc4ccc(OC)cc4C3=O)cc2)cc1`, the growth in assay [1] is 107%; in assay [2], 33.7%; in assay [3] it was 90.2%; in assay [4], 106%; in assay [5], 21.7%; in assay [6], 112%. Also, the growth in [7] is 144%; in [8], 105%; in [9] it was 29.2%; in assay [10], 95%.
On to `C=C(C)C1CC(O)C2(C)CCCC3C2C1CC(C)C3(C)CC/C(C)=C/C(O)C1CCC(=O)c2c(OC)cc(OC)cc21` (stereo not given), for which the growth was 43.3% in assay [1]; 22% in assay [2]; 52% in assay [3]; 48.6% in assay [4]; 52.7% in [5]; 44.5% in assay [6]. The growth is 41.4% in [7], 50.8% in assay [8], 12.6% in [9] and 72.7% in assay [10].
As to `COc1cc(-c2nn(C)nc2-c2cc3ccccc3s2)cc(OC)c1OC`, the growth was 20.1% in assay [1]; 8.42% (active) in [2]; 76.1% in assay [3]; 37.7% in assay [4]; 35.3% in assay [5]; 39.8% in assay [6]. The growth in assay [7] was 9.39% (active); in [8] it was -9.68% (active); in assay [9] it was 54.7%; in assay [10], 10.9%.
As for `COc1ccc(-n2nc(C)c3c(Nc4ccc(NC(=O)Nc5ccc(Cl)c(C(F)(F)F)c5)cc4)ncnc32)cc1`, the growth in [1] is 23.8%; in assay [2], 5.84% (active); in assay [3], -27.5% (active); in assay [4], -25% (active); in [5], -35.7% (active); in assay [6], 17.7%. The growth in [7] was -39.7% (active); in [8] it was -5.4% (active); in [9], -16.6% (active); in assay [10], -26.9% (active).
`Cc1ccc2c(C(C[N+](=O)[O-])c3ccco3)c(-c3ccccc3)[nH]c2c1` (stereo not given): the growth in assay [1] was 49.6%; in assay [2], 11.5%; in [3], 47.1%; in [4], 41.8%; in assay [5] it was 35.2%; in assay [6] it was 37.8%. Besides, the growth in assay [7] is 7.56% (active); in assay [8], 20.4%; in assay [9] it was 43.4%; in assay [10] it was 7.34% (active).
`Cn1c(=O)c2c(nc3n(-c4ccc(Cl)cc4Cl)c(Sc4nc(-c5ccccc5)c(C#N)c(=O)[nH]4)cn23)n(C)c1=O`: the growth in assay [1] is 50.5%; in assay [2], 84%; in assay [3] it was 45.2%; in assay [4], 27.7%; in assay [5], 59.1%; in [6], 61.9%. In addition, the growth in assay [7] is 44.4%; in [8], 30.6%; in assay [9], 99.9%; in assay [10], 84%.
On to `COc1ccc(-c2cc(NC(=O)Nc3ccc4ncsc4c3)no2)cc1`, for which the growth in assay [1] was 108%; in assay [2], 101%; in assay [3] it was 112%; in assay [4], 103%; in assay [5], 129%; in assay [6], 105%. In addition, the growth in assay [7] is 89.1%; in assay [8], 102%; in assay [9], 115%; in assay [10], 106%.
Consider `COc1cc(-c2nc3ccccc3[nH]2)ccc1OCC(=O)N=Nc1c(O)[nH]c2ccc(Cl)cc12`, for which the growth was -37.8% (active) in assay [1]; -25.4% (active) in assay [2]; -66.9% (active) in assay [3]; -87.4% (active) in [4]; -56.5% (active) in assay [5]; -72.9% (active) in assay [6]. Moreover, the growth in assay [7] was -68.8% (active); in [8], -83.9% (active); in [9], -18.7% (active); in assay [10], -71.7% (active).
In the case of `CC1=NN(c2nc(-c3ccc(Cl)cc3)c(C#N)c(N3CCOCC3)n2)C(=O)C1`, the growth is 102% in assay [1]; 101% in [2]; 42% in [3]; 91.9% in [4]; 43.4% in assay [5]; 91.1% in [6]. In addition, the growth is 103% in assay [7], 97.9% in assay [8], 99.9% in [9] and 90% in assay [10].
As for `O=C(NCCN1CCOCC1)Nc1ccc(-c2cc3c(Nc4ccc(Oc5cccc(C(F)(F)F)c5)c(Cl)c4)ncnc3s2)cc1`, the growth in assay [1] is 44.7%; in [2], -29.5% (active); in assay [3] it was -57.5% (active); in assay [4], 12%; in [5], -19.5% (active); in assay [6], 29.3%. In addition, the growth was -58.5% (active) in [7], -13.5% (active) in [8], 26.4% in assay [9] and -50.5% (active) in assay [10].
Consider `Cc1ccc(-c2onc3c(=O)[nH]nc(-c4ccccc4)c23)cc1`, for which the growth in assay [1] was 19.4%; in assay [2], 14.7%; in assay [3], 82.6%; in assay [4], 34.9%; in assay [5], 31.8%; in assay [6], 48.6%. The growth was 23.7% in assay [7], -4.93% (active) in assay [8], 47.3% in assay [9] and 23.2% in [10].
`COc1cccc(-c2nn(C(C)(C)C)cc2-c2ccnc(NCCCNS(=O)(=O)c3cccc4ccccc34)c2)c1`: the growth in [1] was 107%; in [2] it was 104%; in assay [3], 114%; in assay [4], 106%; in assay [5], 109%; in assay [6], 108%. The growth is 101% in [7], 113% in [8], 110% in assay [9] and 101% in assay [10].
For `CC(C)(O)c1cn(CCCCN2C(=O)C(=O)c3ccccc32)nn1`, the growth in [1] was 113%; in assay [2], 94.3%; in assay [3], 105%; in assay [4] it was 99.7%; in assay [5], 104%; in [6], 99.7%. For the same compound, the growth was 102% in assay [7], 96.4% in [8], 103% in assay [9] and 97.7% in [10].
As to `CCOc1cc2ncc(C#N)c(Nc3ccc(F)c(Cl)c3)c2cc1NC(=O)CC1CCSS1` (stereo not given), the growth in assay [1] was -81.5% (active); in assay [2], -26.4% (active); in assay [3], -57.8% (active); in [4], -66.4% (active); in [5], -56.5% (active); in assay [6] it was -55.2% (active). Moreover, the growth in assay [7] is -36.8% (active); in assay [8] it was -12.6% (active); in assay [9] it was -53.6% (active); in assay [10], -66.8% (active).
In the case of `Cn1cc(C(=O)c2nc(-c3c[nH]c4ccc(Br)cc34)no2)c2cc(F)ccc21`, the growth in assay [1] is 106%; in [2], 102%; in assay [3], 96.1%; in [4], 89%; in [5], 109%; in assay [6] it was 99.2%. In addition, the growth in assay [7] was 97.6%; in [8], 99.1%; in assay [9] it was 99.7%; in assay [10], 100%.
For `COc1ccc(-n2nc(C)c3c(Nc4ccc(NC(=O)Nc5cccc(C(F)(F)F)c5)cc4)ncnc32)cc1`, the growth in assay [1] was 18.2%; in assay [2] it was 4.37% (active); in assay [3] it was -10.9% (active); in [4], -18.7% (active); in assay [5] it was -36% (active); in assay [6] it was 22.8%. In addition, the growth in assay [7] was -44.1% (active); in assay [8], 2.75% (active); in [9], -1.66% (active); in assay [10], -0.151% (active).
As to `CSc1nc(NCCN2CCOCC2)c(C#N)c(-c2cccc([N+](=O)[O-])c2)n1`, the growth is 106% in assay [1]; 100% in [2]; 98.7% in [3]; 86.3% in assay [4]; 103% in assay [5]; 96.7% in assay [6]. The growth was 99.1% in [7], 90.3% in [8], 98.2% in assay [9] and 101% in [10].
`CCOC(=O)c1sc2nc(-c3cccc(O)c3)nc(N3CCOCC3)c2c1C`: the growth in [1] was 38.9%; in assay [2], 60.5%; in [3], 62.7%; in assay [4], 47.6%; in [5] it was 18.4%; in assay [6], 48.9%. Besides, the growth in [7] was 81%; in assay [8], 51.3%; in assay [9], 82.6%; in assay [10], 69.2%.
In the case of `Cc1ccc(/C=C2\SC(=S)N(CC(=O)NCCCN3CCOCC3)C2=O)cc1`, the growth in assay [1] was 104%; in assay [2], 89.6%; in [3], 95.1%; in assay [4] it was 91.9%; in [5] it was 101%; in assay [6] it was 96.5%. Moreover, the growth in [7] is 91.1%; in assay [8], 93.7%; in assay [9], 101%; in [10] it was 102%.
In the case of `Cc1ccc(C2Oc3ccccc3C3CC(c4cccs4)=NN32)cc1` (stereo not given), the growth in [1] is 97%; in assay [2], 101%; in assay [3], 95.1%; in assay [4], 91.3%; in [5], 101%; in [6], 91.4%. The growth in [7] was 99%; in [8], 90.1%; in [9] it was 98.6%; in assay [10] it was 99.3%.
In the case of `O=C1OC(c2ccccc2)C(O)=C1c1ccccc1` (stereo not given), the growth in assay [1] is 112%; in assay [2] it was 110%; in assay [3], 116%; in assay [4] it was 104%; in assay [5] it was 111%; in assay [6], 96.4%. The growth is 109% in assay [7], 102% in assay [8], 95.2% in assay [9] and 111% in [10].

Source of the values: PubChem BioAssay (NCI).
